Molecular target: ST8SIA1
Test: pooled miR-30 sensor sort-seq; sequence = guide strand
Details: shRNA
Note: reference of the scale not given here.

Sequence	sensor-assay potency score (higher = more potent)
TTTGATTGGCACCAACATCTGA	-0.123
TAAGTTGAATTGTCAATGGTGA	-0.263
TTGATTGGCACCAACATCTGAC	-0.0698
TTTGCTTCATCTATTTGACGGC	0.566
TGACAGTGTATAATAAACCCTC	-0.586
TTGTCCACAAATGTCTTTCTGG	-0.546
TTTGTTTCCTGAACGCTCTGGC	0.807
TTAGCTGTCACTAACTGACTTT	0.0924
TAGCTGTCACTAACTGACTTTT	-1.28
TAAGACGTTGTCATAGTAGTGG	0.604
TTGACAATCAGCAACACTTTTA	-1.09

Molecular target: ST8SIA4
Test: as above
Details: shRNA

Sequence	sensor-assay potency score (higher = more potent)
ATTGTGACTGTCAATCTCCTTT	-0.228
TTGACCACTGACACATCTCGTT	0.237
TTTGATAGGAACTTTGTTGGTC	0.701
TTTAACTACAGAAAATATCGGT	0.525
TTCTATTTGAATAACAAGGGGA	-0.346
TTAACTACAGAAAATATCGGTC	0.169
TTTCCAACCTTCTACATTGTGC	-0.709
TTGAAATTAATCATCTCTGTTT	0.14
TTATGTAGCACATTTAATGTTT	-0.574
TACATGAGAAGACCTGTGCTGG	-0.695
TCTTTTGATAGGAACTTTGTTG	-0.556
